# Experimental data reported in PubChem BioAssay AID1159580 (chemical genetic matrix, 2015).
# The campaign covered roughly 5,500 compounds. About 2,000 (36%) were called active. Inconclusive results (about 18%) are left out. Some of the results follow. Unmarked numbers belong to inactive results. No stated cut-off is given here; in the data, active means normalized growth mostly below about 0.91 (no sharp cut-off); inconclusive means no clear call, values can overlap the other calls; inactive means mostly above about 0.92.
# Assay: chemical genetic growth profiling, strain panel (AID 1159580);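 further: tested at 20 µM; growth read once vehicle control cultures reached saturation at 30 °C; 1 = growth at the plate median or of vehicle wells; lower values mean less growth of the strain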
# Settings: growth OD
smiles,measurement,setting,value
C=C1c2c(Cl)ccc(O)c2C(O)=C2C(=O)[C@]3(O)C(O)=C(C(N)=O)C(=O)[C@@H](N(C)C)[C@@H]3[C@@H](O)[C@H]12,normalized growth,"S. cerevisiae deletion strains, locus YJR075W, strain HOC1, hits give low values",0.96
same,normalized growth,"S. cerevisiae deletion strains, locus YKL009W, strain mrt4, hits give low values",1
same,normalized growth,"S. cerevisiae deletion strains, locus YKL068W, hits give low values",0.989
same,normalized growth,"S. cerevisiae deletion strains, locus YKL085W, strain MDH1 (second series), hits give low values",0.971
same,normalized growth,"S. cerevisiae deletion strains, locus YKL085W, strain MDH1, hits give low values",0.971
same,normalized growth,"S. cerevisiae deletion strains, locus YKL160W, strain elf1, hits give low values",0.999
same,normalized growth,"S. cerevisiae deletion strains, locus YKL190W, strain CNB1, hits give low values",0.979
same,normalized growth,"S. cerevisiae deletion strains, locus YKR001C, strain vps1, hits give low values",0.917
same,normalized growth,"S. cerevisiae deletion strains, locus YKR026C, strain gcn3, hits give low values",0.983
same,normalized growth,"S. cerevisiae deletion strains, locus YKR091W, strain srl3, hits give low values",0.973
same,normalized growth,"S. cerevisiae deletion strains, locus YLL001W, strain dnm1, hits give low values",1.01
same,normalized growth,"S. cerevisiae deletion strains, locus YLL026W, hits give low values",0.996
same,normalized growth,"S. cerevisiae deletion strains, locus YLL041C, strain sdh2, hits give low values",0.985
same,normalized growth,"S. cerevisiae deletion strains, locus YLR027C, strain aat2, hits give low values",1
same,normalized growth,"S. cerevisiae deletion strains, locus YLR039C, strain RIC1, hits give low values",0.968
same,normalized growth,"S. cerevisiae deletion strains, locus YLR058C, strain SHM2, hits give low values",0.937
same,normalized growth,"S. cerevisiae deletion strains, locus YLR102C, strain apc9, hits give low values",0.986
same,normalized growth,"S. cerevisiae deletion strains, locus YLR113W, strain HOG1, hits give low values",1.01
same,normalized growth,"S. cerevisiae deletion strains, locus YLR221C, strain rsa3, hits give low values",0.935
same,normalized growth,"S. cerevisiae deletion strains, locus YLR258W, strain gsy2, hits give low values",0.948
same,normalized growth,"S. cerevisiae deletion strains, locus YLR262C, strain YPT6 (second series), hits give low values",0.974
same,normalized growth,"S. cerevisiae deletion strains, locus YLR262C, strain YPT6, hits give low values",0.997
same,normalized growth,"S. cerevisiae deletion strains, locus YLR268W, strain sec22, hits give low values",0.866 (active)
same,normalized growth,"S. cerevisiae deletion strains, locus YLR320W, strain mms22, hits give low values",0.926
same,normalized growth,"S. cerevisiae deletion strains, locus YLR330W, strain CHS5, hits give low values",0.981
same,normalized growth,"S. cerevisiae deletion strains, locus YLR342W, strain FKS1 (second series), hits give low values",0.875
same,normalized growth,"S. cerevisiae deletion strains, locus YLR342W, strain FKS1, hits give low values",0.965
same,normalized growth,"S. cerevisiae deletion strains, locus YLR357W, strain rsc2, hits give low values",0.895
same,normalized growth,"S. cerevisiae deletion strains, locus YLR370C, strain arc18, hits give low values",0.988
same,normalized growth,"S. cerevisiae deletion strains, locus YLR371W, strain rom2, hits give low values",0.987
same,normalized growth,"S. cerevisiae deletion strains, locus YLR384C, strain iki3, hits give low values",0.988
same,normalized growth,"S. cerevisiae deletion strains, locus YLR418C, strain cdc73, hits give low values",0.899
same,normalized growth,"S. cerevisiae deletion strains, locus YML016C, strain PPZ1, hits give low values",0.968
same,normalized growth,"S. cerevisiae deletion strains, locus YML032C, strain rad52, hits give low values",0.937
same,normalized growth,"S. cerevisiae deletion strains, locus YML120C, strain ndi1, hits give low values",0.993
same,normalized growth,"S. cerevisiae deletion strains, locus YML124C, strain tub3, hits give low values",0.977
same,normalized growth,"S. cerevisiae deletion strains, locus YMR058W, strain fet3, hits give low values",0.841 (active)
same,normalized growth,"S. cerevisiae deletion strains, locus YMR078C, strain ctf18, hits give low values",0.983
same,normalized growth,"S. cerevisiae deletion strains, locus YMR125W, strain sto1, hits give low values",0.954
same,normalized growth,"S. cerevisiae deletion strains, locus YMR129W, hits give low values",0.981
same,normalized growth,"S. cerevisiae deletion strains, locus YMR205C, strain PFK2, hits give low values",0.998
same,normalized growth,"S. cerevisiae deletion strains, locus YMR223W, strain ubp8, hits give low values",0.969
same,normalized growth,"S. cerevisiae deletion strains, locus YMR231W, strain pep5, hits give low values",0.987
same,normalized growth,"S. cerevisiae deletion strains, locus YMR263W, strain SAP30, hits give low values",0.957
same,normalized growth,"S. cerevisiae deletion strains, locus YMR307W, strain GAS1, hits give low values",0.887
same,normalized growth,"S. cerevisiae deletion strains, locus YNL067W, strain RPL9B, hits give low values",0.93
same,normalized growth,"S. cerevisiae deletion strains, locus YNL071W, strain lat1, hits give low values",0.96
same,normalized growth,"S. cerevisiae deletion strains, locus YNL128W, strain TEP1, hits give low values",0.936
same,normalized growth,"S. cerevisiae deletion strains, locus YNL153C, strain GIM3, hits give low values",0.897
same,normalized growth,"S. cerevisiae deletion strains, locus YNL183C, strain NPR1, hits give low values",0.947
same,normalized growth,"S. cerevisiae deletion strains, locus YNL209W, strain ssb2, hits give low values",0.924 (active)
same,normalized growth,"S. cerevisiae deletion strains, locus YNL233W, strain BNI4, hits give low values",0.919
same,normalized growth,"S. cerevisiae deletion strains, locus YNL248C, strain rpa49, hits give low values",0.921
same,normalized growth,"S. cerevisiae deletion strains, locus YNL250W, strain rad50, hits give low values",0.96
same,normalized growth,"S. cerevisiae deletion strains, locus YNL271C, strain bni1, hits give low values",0.961
same,normalized growth,"S. cerevisiae deletion strains, locus YNL298W, strain CLA4, hits give low values",1
same,normalized growth,"S. cerevisiae deletion strains, locus YNL307C, strain MCK1, hits give low values",0.965
same,normalized growth,"S. cerevisiae deletion strains, locus YNL322C, strain KRE1 (second series), hits give low values",0.958
same,normalized growth,"S. cerevisiae deletion strains, locus YNL322C, strain KRE1, hits give low values",0.985
same,normalized growth,"S. cerevisiae deletion strains, locus YNR049C, strain mso1, hits give low values",0.971
same,normalized growth,"S. cerevisiae deletion strains, locus YNR052C, strain pop2, hits give low values",0.99
same,normalized growth,"S. cerevisiae deletion strains, locus YOL006C, strain TOP1, hits give low values",0.839
same,normalized growth,"S. cerevisiae deletion strains, locus YOL012C, strain htz1",0.807
same,normalized growth,"S. cerevisiae deletion strains, locus YOL147C, strain pex11, hits give low values",0.975
same,normalized growth,"S. cerevisiae deletion strains, locus YOR001W, strain rrp6, hits give low values",0.997
same,normalized growth,"S. cerevisiae deletion strains, locus YOR061W, strain CKA2, hits give low values",0.973
same,normalized growth,"S. cerevisiae deletion strains, locus YOR069W, strain VPS5, hits give low values",0.974
same,normalized growth,"S. cerevisiae deletion strains, locus YOR070C, strain gyp1, hits give low values",0.951
same,normalized growth,"S. cerevisiae deletion strains, locus YOR080W, strain dia2, hits give low values",0.988
same,normalized growth,"S. cerevisiae deletion strains, locus YOR083W, strain WHI5, hits give low values",0.96
same,normalized growth,"S. cerevisiae deletion strains, locus YOR106W, strain vam3, hits give low values",0.974
same,normalized growth,"S. cerevisiae deletion strains, locus YOR136W, strain idh2, hits give low values",0.997
same,normalized growth,"S. cerevisiae deletion strains, locus YOR144C, strain elg1, hits give low values",0.984
same,normalized growth,"S. cerevisiae deletion strains, locus YOR184W, strain ser1, hits give low values",0.978
same,normalized growth,"S. cerevisiae deletion strains, locus YOR231W, strain MKK1, hits give low values",0.972
same,normalized growth,"S. cerevisiae deletion strains, locus YOR265W, strain rbl2, hits give low values",0.974
same,normalized growth,"S. cerevisiae deletion strains, locus YOR270C, strain vph1, hits give low values",0.97
same,normalized growth,"S. cerevisiae deletion strains, locus YOR290C, strain snf2, hits give low values",0.916
same,normalized growth,"S. cerevisiae deletion strains, locus YOR316C, strain cot1, hits give low values",0.992
same,normalized growth,"S. cerevisiae deletion strains, locus YPL051W, strain arl3, hits give low values",0.973
same,normalized growth,"S. cerevisiae deletion strains, locus YPL055C, strain LGE1, hits give low values",0.94
same,normalized growth,"S. cerevisiae deletion strains, locus YPL078C, strain atp4, hits give low values",1.02
same,normalized growth,"S. cerevisiae deletion strains, locus YPL106C, strain sse1, hits give low values",0.898
same,normalized growth,"S. cerevisiae deletion strains, locus YPL240C, strain hsp82, hits give low values",1
same,normalized growth,"S. cerevisiae deletion strains, locus YPL241C, strain CIN2, hits give low values",0.978
same,normalized growth,"S. cerevisiae deletion strains, locus YPL256C, strain CLN2, hits give low values",1.01
same,normalized growth,"S. cerevisiae deletion strains, locus YPR119W, strain clb2, hits give low values",0.985
same,normalized growth,"S. cerevisiae deletion strains, locus YPR141C, strain kar3, hits give low values",0.979
same,normalized growth,"S. cerevisiae deletion strains, locus YPR163C, strain tif3, hits give low values",0.958
same,normalized growth,"S. cerevisiae deletion strains, locus YPR167C, strain met16, hits give low values",0.977
same,normalized growth,"S. cerevisiae deletion strains, strain wtn01, hits give low values",0.934
same,normalized growth,"S. cerevisiae strains, strain wild type, hits give low values",0.95
